One experiment relates to CRL-7250. Description: Cytotoxic Profiling of Annotated Libraries Using Quantitative High-Throughput Screening (AID 1296008). Further: nearly all actives have a fitted effect of over 60% in size. Further: potency means the concentration at half of the fitted maximal effect. On max response: on the % scale 0 is the no-effect control and ±100 the full control effect. The settings on record: Five cell lines viability, CellTiter-Glo ATP luminescence, 48-72 h; max response: hits give low values. In a few lines:
(§1)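 Cytotoxicity was measured as CellTiter-Glo ATP luminescence, read after 10 min at room temperature. Compound treatment of the cells lasted 48 or 72 hr at 37 degrees Celsius in a qHTS format.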
(Cellular ATP, detected with luciferase, serves as a proxy for viable cell number.)

Another experiment deals with HEK293. Described as above. As to conditions: Five cell lines viability, CellTiter-Glo ATP luminescence, 48-72 h; max response: hits give low values. In a few lines: as §1
In a further experiment the test system is C33A. Description: Primary qHTS to identify gynecologic anti-cancer compounds using libraries of approved drugs and bioactive compounds (AID 1345084). Further: nearly all actives have a fitted effect of over 55% in size. Further: potency means the concentration at half of the fitted maximal effect. As to conditions: Gynecologic cancer cell panel viability, ATPlite luminescence, 48 h; series mostly up to 57.5 µM. An outline of the steps:
(§2)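 Five-point cytotoxicity, 48 h drug exposure at 37 C, 5% CO2, on cells seeded 16 h beforehand. ATP content read by ATPlite luminescence.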
Background: In qHTS, concentration-response curves come from the screen itself.

The next experiment relates to CAOV3. Described as above. As to conditions: Gynecologic cancer cell panel viability, ATPlite luminescence, 48 h; series mostly up to 57.5 µM. In a few lines: as §2
The next experiment relates to CASKI. The description is as above. As to conditions: Gynecologic cancer cell panel viability, ATPlite luminescence, 48 h; series mostly up to 57.5 µM. An outline of the steps:
as §2

Another experiment concerns Es-2. The experiment is described as above. As to conditions: Gynecologic cancer cell panel viability, ATPlite luminescence, 48 h; series mostly up to 57.5 µM. An outline of the steps: as §2
Another experiment concerns HeLa. The description is as above. The settings on record: Gynecologic cancer cell panel viability, ATPlite luminescence, 48 h; series mostly up to 57.5 µM. An outline of the steps:
as §2

The next experiment has as its system Hek293T. The description is as above. As to conditions: Gynecologic cancer cell panel viability, ATPlite luminescence, 48 h, control line for the selectivity index; series mostly up to 57.5 µM. An outline of the steps:
as §2

A further experiment has as its system JEG-3. Described as above. As to conditions: Gynecologic cancer cell panel viability, ATPlite luminescence, 48 h; series mostly up to 57.5 µM. In a few lines: as §2
For the next experiment, the system named is OV90. The experiment is described as above. As to conditions: Gynecologic cancer cell panel viability, ATPlite luminescence, 48 h; series mostly up to 57.5 µM. An outline of the steps:
as §2

A further experiment concerns PA-1. The description is as above. As to conditions: Gynecologic cancer cell panel viability, ATPlite luminescence, 48 h; series mostly up to 57.5 µM. An outline of the steps: as §2
Experiment [1] has as its system NIH3T3. Description: Cytotoxic Profiling of Annotated Libraries Using Quantitative High-Throughput Screening (AID 1296008). Further: nearly all actives have a fitted effect of over 60% in size. Further: potency means the concentration at half of the fitted maximal effect. On max response: on the % scale 0 is the no-effect control and ±100 the full control effect. As to conditions: Five cell lines viability, CellTiter-Glo ATP luminescence, 48-72 h; max response: hits give low values. An outline of the steps:
as §1

The subject of experiment [2] is HaCat. The description is as above. The settings on record: Five cell lines viability, CellTiter-Glo ATP luminescence, 48-72 h; max response: hits give low values. In a few lines:
as §1

The next experiment deals with KB-3-1. The experiment is described as above. The settings on record: Five cell lines viability, CellTiter-Glo ATP luminescence, 48-72 h; max response: hits give low values. An outline of the steps:
as §1

The subject of experiment [3] is HACAT. Description: qHTS assay to identify novel small-molecules to repurpose for Merkel cell carcinoma treatment (AID 1296009). Further: nearly all actives have a fitted effect of over 60% in size. The settings on record: MCC and control cell lines, CellTiter-Glo viability, 72 h; at 44.8 µM (top of the series) unless noted. In a few lines: (§3)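 Cell viability, measured as CellTiter-Glo luminescence, was normalized between DMSO and no-cell wells. The cells had been exposed to 8- or 11-point compound dilutions for 72 hr at 37 degree celsius.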

Experiment [4] concerns NIH3T3. Described as above. As to conditions: MCC and control cell lines, CellTiter-Glo viability, 72 h; series mostly up to 44.8 µM. In a few lines:
as §3

Results filed as inconclusive are left out. Values without a mark were called inactive. The source made the active and inactive calls. The call rests on the fitted dose curve; in most records, active means well fitted curve in the direction sought with a large enough effect; inconclusive means small, poorly fitted or top-dose-only effect, or another doubt; inactive means no such curve, though single readings can be large; an effect the other way counts as inactive or inconclusive.

Consider `COc1cc2c(cc1OC(C)C)[C@H](c1ccc(Cl)cc1)N(c1ccc(N(C)CC3CCC(N4CCN(C)C(=O)C4)CC3)cc1)C(=O)C2` (stereo not given in full), for which the Potency with CRL-7250 is 18.4 µM (active); in the experiment with PA-1, 11.2 µM (active). For the same compound, in the experiment with HEK293, the max response is -97.2%. Besides, the Potency entry in the experiment with C33A, with CAOV3, in the experiment on CASKI, with Es-2, with HeLa and with Hek293T was “inactive” throughout. The Potency result in the experiment with JEG-3 and in the experiment with OV90 was “inactive” each time.
On to `C=C1C(=O)OC2/C=C(\COC(C)=O)CC/C=C(\C=O)CC(OC(=O)CC(C)C)C12` (stereo not given), for which the results for the Potency in the experiment on CRL-7250, in the experiment with HEK293 and in the experiment on Hek293T were 7.96 µM (active), 2.82 µM (active) and 8.91 µM (active), respectively. Also, the Potency result in the experiment with CASKI and in the experiment with HeLa was “inactive” throughout.
In the case of `CCC(C)CC(=O)OC1C(=O)C(CO)=CC(O)C1C(C)C` (stereo not given), the Potency in the experiment on CRL-7250 was 18.4 µM (active); in the experiment on HEK293, 8.2 µM (active); in the experiment with C33A, 31.6 µM (active); with CAOV3, 28.2 µM (active); in the experiment with CASKI, 28.2 µM (active); in the experiment with PA-1 it was 31.6 µM (active).
For the compound `C=C1C(=O)O[C@H]2C3=C(C)CCC[C@]3(C)C(=O)C[C@@H]12`, the Potency with CRL-7250 is 18.4 µM (active); in the experiment on HEK293, 5.8 µM (active); in the experiment with NIH3T3 [1], 16.4 µM (active); with CAOV3, 31.6 µM (active); in the experiment on Es-2, 31.6 µM (active). Further, the Potency result in the experiment with HeLa and in the experiment with JEG-3 was “inactive” each time.
`CCCCNc1ncc(-c2ccc(CN3CCOCC3)cn2)c(NC2CCC(O)CC2)n1` (stereo not given): the max response in the experiment with CRL-7250 was -14.5%; in the experiment on HEK293, -11.5%. Besides, the Potency result with C33A, with CAOV3, in the experiment on CASKI, in the experiment with Es-2, in the experiment with Hek293T and in the experiment on JEG-3 was “inactive” throughout. Besides, the Potency entry in the experiment on OV90 and in the experiment on PA-1 was “inactive” throughout.
On to `C/C=C(\C)C(=O)OC1C=C(C)CC(OC(=O)c2ccc(O)cc2)C2C1(C)CCC2(O)C(C)C` (stereo not given), for which the values for the max response in the experiment on CRL-7250 and in the experiment with KB-3-1 were 1.09% and 5.76%, respectively. Also, the compound was called inactive in the experiment with HaCat [2] and in the experiment on NIH3T3 [1]. The outcome with HACAT [3] is “inactive [at 17.4 µM]”. For the same compound, the Potency result in the experiment with NIH3T3 [4], in the experiment with C33A, in the experiment with CAOV3, in the experiment with CASKI, in the experiment with Es-2 and in the experiment with HeLa was “inactive” throughout. The Potency entry in the experiment with Hek293T, with JEG-3, in the experiment on OV90 and in the experiment with PA-1 was “inactive” each time.
Turning to `CN1CCN(C2CCN(C(=O)Nc3cc(Oc4ccc(NC(=O)C5(C(=O)Nc6ccc(F)cc6)CC5)c(F)c4)ccn3)CC2)CC1`, the Potency with CRL-7250 is 9.2 µM (active); in the experiment on HEK293, 13 µM (active); in the experiment with NIH3T3 [1], 2.59 µM (active). The Potency result in the experiment with C33A, in the experiment with CASKI, in the experiment on HeLa and with Hek293T was “inactive” in each case.
For `COC1CC(=O)C23C(=O)NC(Cc4c[nH]c5ccccc45)C2C(C)C2(C)OC2C3/C=C/CC(C)CC1O` (stereo not given), the Potency with CRL-7250 was 5.02 µM (active); in the experiment with HEK293, 7.09 µM (active). The Potency entry in the experiment on C33A, with CAOV3, in the experiment with Es-2, in the experiment on Hek293T and in the experiment on OV90 was “inactive” throughout.
`Cc1[nH]c2ccc(F)cc2c1-c1nc2c3cccnc3c3ncccc3c2[nH]1`: the Potency in the experiment with CRL-7250 was 3.66 µM (active); in the experiment with HEK293, 4.61 µM (active); with NIH3T3 [1] it was 14.6 µM (active); in the experiment with CAOV3, 3.98 µM (active); with Es-2, 14.1 µM (active); in the experiment on OV90 it was 5.62 µM (active). The Potency in the experiment with PA-1 was 7.94 µM (active). Further, the Potency result in the experiment with HeLa and in the experiment with JEG-3 was “inactive” throughout.
On to `C=C(C)C(=O)O[C@H]1[C@H]2C(=C)C(=O)O[C@@H]2C[C@@H](C)[C@@H]2O[C@@H]2C(=O)[C@](C)(O)[C@@H]1OC(=O)C(=C)C`, for which the Potency in the experiment with CRL-7250 was 7.09 µM (active); with HEK293, 2.52 µM (active); in the experiment on NIH3T3 [1] it was 3.55 µM (active); in the experiment with C33A it was 10 µM (active); with CASKI it was 10 µM (active); in the experiment on Es-2 it was 7.94 µM (active). In addition, the results for the Potency in the experiment on Hek293T and with JEG-3 were 2.82 µM (active) and 12.6 µM (active), respectively.
As for `C=C1C(=O)O[C@H]2/C=C(/C)[C@@H](OC(C)=O)C/C=C(\C)C[C@@H](OC(=O)/C(=C/C)COC(=O)/C(=C/C)CO)[C@@H]12`, the figures for the Potency in the experiment on CRL-7250, with HEK293 and with CAOV3 were 8.93 µM (active), 3.17 µM (active) and 8.91 µM (active), respectively. The Potency entry with HeLa and with OV90 was “inactive” each time.

For the origin of these results see PubChem BioAssay (NCATS).
